The text below walks through data of PubChem BioAssay (NCI).

Assay [1] is described as follows: NCI Yeast Anticancer Drug Screen. Data for the rad50 strain (AID 155).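 Further: 0% = growth of vehicle-only cultures of the same strain.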 As to conditions: S. cerevisiae rad50 strain growth inhibition, stronger effect = higher value. In short, it runs like this: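 Growth of the mutant yeast was measured after compound exposure and referenced to vehicle-treated cultures.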
Assay [2] in a line: NCI Yeast Anticancer Drug Screen. Data for the mec2-1 strain (AID 157). Conditions: S. cerevisiae mec2-1 strain, stronger effect = higher value. An outline of the steps:
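Growth inhibition is read against vehicle-treated controls after compound exposure of the mec2-1 yeast strain, which is defective in DNA damage repair or cell cycle control.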

The nature of assay [3]: NCI Yeast Anticancer Drug Screen. Data for the sgs1 mgt1 strain (AID 161).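 Further: 0% = growth of cultures given vehicle only.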 Conditions: S. cerevisiae sgs1 mgt1 strain, stronger effect = higher value. An outline of the steps:
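Growth of a repair-deficient yeast mutant was monitored after compound treatment and expressed as inhibition relative to vehicle-treated cultures.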

The nature of assay [4]: NCI Yeast Anticancer Drug Screen. Data for the cln2 rad14 strain (AID 165).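 Further: 0% = growth equal to vehicle treated cultures.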 Conditions: S. cerevisiae cln2 rad14 strain, stronger effect = higher value. An outline of the steps:
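Growth inhibition, relative to vehicle-treated controls, is the read-out. The test organism is a yeast strain with defined genetic alterations, cln2 rad14.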

A short description of assay [5]: NCI Yeast Anticancer Drug Screen. Data for the bub3 strain (AID 167). Conditions: S. cerevisiae bub3 mutant strain, stronger effect = higher value. In short, it runs like this: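 Whole-cell yeast assay. The mutant strain was incubated with compounds, and growth inhibition was determined by comparison with vehicle-treated cells.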
Assay [6] can be described thus: NCI Yeast Anticancer Drug Screen. Data for the mlh1 rad18 strain (AID 175). Conditions: S. cerevisiae mlh1 rad18 strain growth inhibition, stronger effect = higher value. In short, it runs like this: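 Cells of a genetically altered yeast strain, deficient in DNA damage repair, were treated with compound. Their growth was then compared with that of vehicle-treated cultures to give inhibition.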

The mark [7] stands for this setting: at 5.0 µM (retest, dose inferred, filed as 0.5).
The mark [8] stands for this setting: at 50.0 µM (retest, dose inferred, filed as 5.0).

Where “and” joins values, the source holds several entries; their conditions need not be identical. Equal values may be shown once. This is part of a sample that, as a whole, favours compounds with a hit. Of some 79,000 tested, about 15% had one in any assay. Some compounds were tested as several samples or in several runs, with calls that do not always agree. Calls of active or inactive are those of the source. No stated cut-off is given here; in the data, active means growth inhibition above about 70%; inactive means the rest.

As to `CCOC(=O)c1c[nH]c2c([N+](=O)[O-])cc(OC)cc2c1=O`, the growth inhibition is -1% (inactive) in assay [1] (setting [7]); 32% (inactive) in assay [1] (setting [8]); 10.6% (inactive) and 61.4% (inactive) in assay [1] (at 50.0 µM); 2% (inactive) in assay [2] (setting [7]); 21% (inactive) in assay [2] (setting [8]); 40.1% (inactive) and 35.2% (inactive) in assay [2] (at 50.0 µM). Besides, the growth inhibition in assay [3] (setting [7]) was 3% (inactive); in assay [3] (setting [8]) it was 41% (inactive); in assay [3] (at 50.0 µM), 36% (inactive) and 16.3% (inactive); in assay [4] (setting [7]) it was -6% (inactive); in assay [4] (setting [8]) it was 24% (inactive); in assay [4] (at 50.0 µM) it was -11.7% (inactive) and -10.1% (inactive). Also, the growth inhibition in assay [5] (setting [7]) was 2% (inactive); in assay [5] (setting [8]) it was 46% (inactive); in assay [5] (at 50.0 µM), 18.6% (inactive) and 61% (inactive); in assay [6] (setting [7]), 6% (inactive); in assay [6] (setting [8]) it was 42% (inactive); in assay [6] (at 50.0 µM) it was 56.9% (inactive) and 73% (active).

As to `O=Nc1ccc(C=C2C(=O)C=CC2=O)cc1`, the growth inhibition is 94% (active) in assay [1] (setting [7]); 98% (active) in assay [1] (setting [8]); 99.5% (active) in assay [1] (at 50.0 µM); 99% (active) in assay [2] (setting [7]); 99% (active) in assay [2] (setting [8]); 99.7% (active) in assay [2] (at 50.0 µM). Further, the growth inhibition is 94% (active) in assay [3] (setting [7]); 99% (active) in assay [3] (setting [8]); 99.4% (active) in assay [3] (at 50.0 µM); 72% (active) in assay [4] (setting [7]); 98% (active) in assay [4] (setting [8]); 99% (active) in assay [4] (at 50.0 µM). Moreover, the growth inhibition is 84% (active) in assay [5] (setting [7]); 99% (active) in assay [5] (setting [8]); 99.4% (active) in assay [5] (at 50.0 µM); 97% (active) in assay [6] (setting [7]); 98% (active) in assay [6] (setting [8]); 99.5% (active) in assay [6] (at 50.0 µM).

With `NNc1c2ccccc2nc2ccccc12`, the growth inhibition in assay [1] (setting [7]) was 9% (inactive); in assay [1] (setting [8]) it was 79% (active); in assay [1] (at 50.0 µM), 21.1% (inactive) and 95.8% (active); in assay [2] (setting [7]), 6% (inactive); in assay [2] (setting [8]) it was 43% (inactive); in assay [2] (at 50.0 µM), 18.4% (inactive) and 85.8% (active). The growth inhibition in assay [3] (setting [7]) was 1% (inactive); in assay [3] (setting [8]), 47% (inactive); in assay [3] (at 50.0 µM) it was -10% (inactive) and 94% (active); in assay [4] (setting [7]) it was 4% (inactive); in assay [4] (setting [8]), 38% (inactive); in assay [4] (at 50.0 µM), -19.1% (inactive) and 92.5% (active). For the same molecule, the growth inhibition in assay [5] (setting [7]) is -5% (inactive); in assay [5] (setting [8]), 48% (inactive); in assay [5] (at 50.0 µM) it was -21.5% (inactive) and 93.5% (active); in assay [6] (setting [7]) it was 2% (inactive); in assay [6] (setting [8]), 86% (active); in assay [6] (at 50.0 µM), 8.4% (inactive) and 96.8% (active).

For `CC(=O)Oc1ccc2c(c1)Oc1cc(OC(C)=O)ccc1C21OC(=O)c2ccccc21`, the growth inhibition is 5% (inactive) in assay [1] (setting [7]); 5% (inactive) in assay [1] (setting [8]); 16.8% (inactive) and 98.2% (active) in assay [1] (at 50.0 µM); -3% (inactive) in assay [2] (setting [7]); 53% (inactive) in assay [2] (setting [8]); 19.5% (inactive) and 99.5% (active) in assay [2] (at 50.0 µM). Also, the growth inhibition is 3% (inactive) in assay [3] (setting [7]); 36% (inactive) in assay [3] (setting [8]); 30.9% (inactive) and 96.8% (active) in assay [3] (at 50.0 µM); 3% (inactive) in assay [4] (setting [7]); 54% (inactive) in assay [4] (setting [8]); 14.2% (inactive) and -25.1% (inactive) in assay [4] (at 50.0 µM). Besides, the growth inhibition in assay [5] (setting [7]) was -1% (inactive); in assay [5] (setting [8]) it was 27% (inactive); in assay [5] (at 50.0 µM) it was 18.6% (inactive) and 99.5% (active); in assay [6] (setting [7]), 14% (inactive); in assay [6] (setting [8]) it was 24% (inactive); in assay [6] (at 50.0 µM), 24.8% (inactive) and 98.7% (active).

Take `O=C1C=CC(=CC=C2C=CN(CCCCCCCCCCCO)C=C2)C=C1`: the growth inhibition was 12% (inactive) and 36% (inactive) in assay [1] (setting [7]); 93% (active) and 3% (inactive) in assay [1] (setting [8]); 88.8% (active) and 49.2% (inactive) in assay [1] (at 50.0 µM); 6% (inactive) and 40% (inactive) in assay [2] (setting [7]); 90% (active) and -2% (inactive) in assay [2] (setting [8]); 85.5% (active) and 65% (inactive) in assay [2] (at 50.0 µM). For the same molecule, the growth inhibition in assay [3] (setting [7]) is -10% (inactive) and 44% (inactive); in assay [3] (setting [8]), 93% (active) and 2% (inactive); in assay [3] (at 50.0 µM) it was 87.6% (active) and 62.8% (inactive); in assay [4] (setting [7]), 7% (inactive) and 18% (inactive); in assay [4] (setting [8]), 91% (active) and -8% (inactive); in assay [4] (at 50.0 µM), 82.7% (active) and 57.4% (inactive). The growth inhibition in assay [5] (setting [7]) is -3% (inactive) and 34% (inactive); in assay [5] (setting [8]), 98% (active) and 2% (inactive); in assay [5] (at 50.0 µM), 83% (active) and 50.6% (inactive); in assay [6] (setting [7]), 10% (inactive) and 37% (inactive); in assay [6] (setting [8]) it was 80% (active) and 1% (inactive); in assay [6] (at 50.0 µM), 88% (active) and 59.2% (inactive).

As to `Oc1ccc(Cc2ccccc2)cc1`, the growth inhibition is 1% (inactive) in assay [1] (setting [7]); 14% (inactive) in assay [1] (setting [8]); 63.6% (inactive) in assay [1] (at 50.0 µM); -3% (inactive) in assay [2] (setting [7]); 14% (inactive) in assay [2] (setting [8]); 34% (inactive) in assay [2] (at 50.0 µM). For the same molecule, the growth inhibition was -4% (inactive) in assay [3] (setting [7]); 15% (inactive) in assay [3] (setting [8]); 23.8% (inactive) in assay [3] (at 50.0 µM); -5% (inactive) in assay [4] (setting [7]); -12% (inactive) in assay [4] (setting [8]); -18.6% (inactive) in assay [4] (at 50.0 µM). For the same molecule, the growth inhibition in assay [5] (setting [7]) is -2% (inactive); in assay [5] (setting [8]), 6% (inactive); in assay [5] (at 50.0 µM) it was 42.2% (inactive); in assay [6] (setting [7]), 2% (inactive); in assay [6] (setting [8]), 11% (inactive); in assay [6] (at 50.0 µM) it was 72.2% (active).

For the molecule `Nc1c(C(=O)O)ccc(C(=O)O)c1C(=O)O`, the growth inhibition is -131% (inactive) in assay [1] (setting [7]); -173% (inactive) in assay [1] (setting [8]); -5.95% (inactive) and 2.45% (inactive) in assay [1] (at 50.0 µM); -50% (inactive) in assay [2] (setting [7]); -53% (inactive) in assay [2] (setting [8]); 14.1% (inactive) and -1% (inactive) in assay [2] (at 50.0 µM). Also, the growth inhibition in assay [3] (setting [7]) was -54% (inactive); in assay [3] (setting [8]), -67% (inactive); in assay [3] (at 50.0 µM), 25% (inactive) and 3.8% (inactive); in assay [4] (setting [7]) it was -56% (inactive); in assay [4] (setting [8]), -60% (inactive); in assay [4] (at 50.0 µM) it was 3.75% (inactive) and -23.4% (inactive). Moreover, the growth inhibition was -65% (inactive) in assay [5] (setting [7]); -79% (inactive) in assay [5] (setting [8]); -2.6% (inactive) and -5.8% (inactive) in assay [5] (at 50.0 µM); -113% (inactive) in assay [6] (setting [7]); -123% (inactive) in assay [6] (setting [8]); 33.5% (inactive) and -12.9% (inactive) in assay [6] (at 50.0 µM).

`CCCCCCCCCCCCN1C(=O)[N+](C)(C)N=C1[O-]`: the growth inhibition in assay [1] (setting [7]) is 6% (inactive); in assay [1] (setting [8]), 41% (inactive); in assay [1] (at 50.0 µM), 98.7% (active); in assay [2] (setting [7]), 4% (inactive); in assay [2] (setting [8]) it was 49% (inactive); in assay [2] (at 50.0 µM), 99.3% (active). For the same molecule, the growth inhibition in assay [3] (setting [7]) is 7% (inactive); in assay [3] (setting [8]), 60% (inactive); in assay [3] (at 50.0 µM), 99.1% (active); in assay [4] (setting [7]) it was -4% (inactive); in assay [4] (setting [8]) it was 21% (inactive); in assay [4] (at 50.0 µM), 97.5% (active). Moreover, the growth inhibition in assay [5] (setting [7]) is 4% (inactive); in assay [5] (setting [8]), 34% (inactive); in assay [5] (at 50.0 µM) it was 98.9% (active); in assay [6] (setting [7]), 4% (inactive); in assay [6] (setting [8]), 49% (inactive); in assay [6] (at 50.0 µM) it was 99.1% (active).
